Like-named read-outs stand apart in the source and are kept apart here. Out of some 13,000 compounds screened, about 3,200 (25%) showed an effect of 50% or more. The list shows a part of the results.
System: P. falciparum stage V gametocytes
Set-up: BacTiter-Glo ATP luminescence viability of purified stage V gametocytes in 384-well plates, per cent inhibition versus DMSO
Details: 48 h, 5 µM, inhibitor

In the case of `N#Cc1cccc(C(=O)Nc2ccc(-c3cccc(CN4CCC(O)CC4)c3)cc2)c1` [TCMDC-132670], the “% Inhibition” value is reported as -58.6%.

In the case of `Cc1ccc(NC(=O)c2ccnc(N3CCN(c4ccncc4)CC3)c2)cc1F` [TCMDC-135102], the “% Inhibition” value is reported as 18.96%.

`COc1cc2ncnc(NCCc3ccccc3Cl)c2cc1OC` [TCMDC-139495] was tested, and the “% Inhibition” value was 5.438%.

In the case of `COC(=O)[C@@H](NC(=O)[C@@H](Nc1ccc(C#N)c2ccccc12)C(C)(C)C)c1ccc(O)cc1` [TCMDC-136607], the “% Inhibition” value is reported as 78.97%.

`O=C(/C=C/c1ccc(Cl)c(Cl)c1)NCCCCCCN1CCCN(C(=O)Nc2cc(Cl)cc(Cl)c2)CC1` [TCMDC-135936] was tested, and the “% Inhibition” value was -15.47%.

In the case of `CCC(Cc1cnc2nc(N)nc(N)c2n1)c1ccc(C(=O)O)cc1` (stereo not shown) [TCMDC-137331], the “% Inhibition” value is reported as 24.52%.

`O=C(/C=C/c1ccc(C(F)(F)F)cc1)NC1CCC(CN2CCC(c3c[nH]c4ccccc34)CC2)CC1` (stereo not shown) [TCMDC-139758] was tested, and the “% Inhibition” value (% Inhibition) was 96.79%.

In the case of `O=C(Nc1ccsc1)Nc1cccc(-c2cccc(-c3nc4ccccc4[nH]3)c2)c1` [TCMDC-133212], the “% Inhibition” value is reported as -2.113%.

`COc1cccc(OC)c1C(=O)Nc1cccc(-c2nn3ccccc3c2-c2ccnc(Nc3cccc(F)c3)n2)c1` [TCMDC-135847] was tested, and the “% Inhibition” value was -55.46%.

In the case of `NCC1CCCN1Cc1cccc(-c2ccc(-c3nc4ccccc4[nH]3)s2)c1.O=C(O)C(F)(F)F` (stereo not drawn) [TCMDC-132987], the “% Inhibition” value is reported as 77.53%.

With `Cc1cccc2[nH]c(-c3ccc(-c4cccc(NC(=O)Nc5ccsc5)c4)cc3)nc12` [TCMDC-133217] the “% Inhibition” value was -11.37%.

In the case of `COc1cc2nccc(Nc3ccc4c(cnn4Cc4cccc(F)c4)c3)c2cc1OC.Cl` [TCMDC-138105], the “% Inhibition” value is reported as -72.46%.

With `O=C(Nc1ccc2c(c1)CCC2)N[C@H]1CCN(Cc2ccc(OCCCN3CCCCC3)cc2)C1` [TCMDC-141790] the “% Inhibition” value was 89.55%.

With `CC[C@H]1CN2CC[C@@H]1C[C@H]2[C@H](O)c1ccnc2ccc(OC)cc12` [TCMDC-142003] the “% Inhibition” value was 82.89%.

With `Cc1cc(-c2cccc3c(C(=O)N4CCc5cc6nccc(N7CCN8CCC[C@H]8C7)c6cc54)cccc23)cc(C)n1` [TCMDC-139793] the “% Inhibition” value was 31.07%.

In the case of `O=C(CSc1cccc[n+]1[O-])c1ccc(Cc2ncc(C(F)(F)F)cc2Cl)s1` [TCMDC-125823], the “% Inhibition” value is reported as 10.92%.

`Cc1ccc(-c2cc(C(=O)Nc3ccc(S(=O)(=O)N4CC(C)OC(C)C4)cc3)[nH]n2)c(O)c1` (stereo not drawn) [TCMDC-125180] was tested, and the “% Inhibition” value was -20.62%.

With `c1ccc(-c2ccc(CNCCCNc3nc4ccccc4[nH]3)cc2)cc1` [TCMDC-136061] the “% Inhibition” value was 54.24%.

`O=C(Nc1ccc(-c2ccccc2)s1)N[C@H]1CCN(Cc2ccc(OCCCN3CCCCC3)cc2)C1` [TCMDC-141789] was tested, and the “% Inhibition” value was 86.03%.

`O=C(CCc1nc2c(cnn2-c2ccccc2)c(=O)[nH]1)NC1CCSc2ccccc21` (stereo not shown) [TCMDC-124875] was tested, and the “% Inhibition” value was -14.45%.

For `N#Cc1ccc2c(c1)CCN(CCC1CCC(Nc3ncnc4ccccc34)CC1)C2` (stereo not shown) [TCMDC-139358], the “% Inhibition” value was -22.56%.

For `Fc1ccc2nc(-c3cccc(-c4ccc(CN5CCN(CCN6CCOCC6)CC5)cc4)c3)[nH]c2c1` [TCMDC-133942], the “% Inhibition” value was 39.55%.

In the case of `O=C(/C=C/c1ccc(Cl)c(Cl)c1)NC1C2CCC1CC(CN1CCC(c3c[nH]c4ccccc34)CC1)C2` (stereo not shown) [TCMDC-139811], the “% Inhibition” value is reported as 36.93%.

In the case of `CN(C)C(CNC(=O)c1cc(-c2ccncc2)c(-c2ccc(NC(=O)Nc3ccccc3)cc2)o1)c1ccccc1` (stereo not shown) [TCMDC-135763], the “% Inhibition” value is reported as 0.5152%.

In the case of `CCN1CCCC1CNC(=O)c1cc2c(-c3ccc(Cl)cc3)nn(C)c2s1` (stereo not shown) [TCMDC-123579], the “% Inhibition” value is reported as 67.12%.

In the case of `COc1c(C2CCN(CCCCNC(=O)c3ccc(-c4ccc(Cl)cc4)cn3)CC2)ccc2c1CCCC2` [TCMDC-134687], the “% Inhibition” value is reported as 70.09%.

For `CC1(C)N=C(N)N=C(N)N1OCc1cccc(C#N)c1` [TCMDC-124037], the “% Inhibition” value was -12.77%.

With `CCN(CCCN1CCCCC1)c1cc(C)nc(Nc2ccc(Br)cc2F)n1` [TCMDC-132428] the “% Inhibition” value was 4.971%.

`Cc1cccc2nc(-c3ccc(-c4cccc(CNC5CCN(C)CC5)c4)s3)[nH]c12.O=C(O)C(F)(F)F` [TCMDC-132736] was tested, and the “% Inhibition” value was 105.5%.

In the case of `c1cc(CN2CCCCC2)cc(-c2cccc(-c3nc4ccccc4[nH]3)c2)c1` [TCMDC-133914], the “% Inhibition” value is reported as -55.81%.

In the case of `COc1c(C2CCN(CCCCNC(=O)c3cc(-c4ccc(C#N)cc4)n[nH]3)CC2)ccc2c1CCCC2` [TCMDC-134659], the “% Inhibition” value is reported as -32.94%.

`c1ccc(-c2cc(NCCNc3cc(-c4ccccc4)nc4ccccc34)c3ccccc3n2)cc1` [TCMDC-137986] was tested, and the “% Inhibition” value was 24.95%.

With `COc1cc(CNCCCCCCNCc2cc(OC)c3ccccc3c2OC)c(OC)c2ccccc12` [TCMDC-137502] the “% Inhibition” value was 106.1%.

With `O=C(Nc1cccc(Oc2ccccc2)c1)N[C@H]1CCN(Cc2ccc(OCCCN3CCCCC3)cc2)C1` [TCMDC-141785] the “% Inhibition” value was 106.3%.

With `CCOc1cc(Cc2cnc(N)nc2N)cc(OCC)c1O` [TCMDC-137181] the “% Inhibition” value was 40.77%.

For `CC(C)N1CCN(C(CN2CCN(CCCOc3ccc4nonc4c3)CC2)c2ccc(F)cc2)CC1` (stereo not drawn) [TCMDC-135500], the “% Inhibition” value was 92.96%.

With `CC1c2cccc(O)c2CCN1CCc1ccc(Cl)c(Cl)c1` (stereo not shown) [TCMDC-138976] the “% Inhibition” value was -24.59%.

For `CN(C)CCN(C)Cc1ccc(-c2ccc(NC(=O)c3cccc(Cl)c3)cc2)cc1` [TCMDC-132593], the “% Inhibition” value was 39.43%.

`CC(C)c1cccc(OCC2CCN(c3ncc(C(=O)NC4CC4)cc3Cl)CC2)c1` [TCMDC-134260] was tested, and the “% Inhibition” value was -10.41%.

In the case of `Cc1cc(OCC2CCCO2)c2cc(NC(=O)C(=O)Nc3ccc4nc(C)cc(OCC5CCCO5)c4c3)ccc2n1` (stereo not drawn) [TCMDC-139970], the “% Inhibition” value is reported as -0.178%.

`Cc1cccc2nc(-c3cccc(-c4cccc(C(=O)N5CCCCC5CN5CCC(O)C5)c4)c3)[nH]c12` (stereo not shown) [TCMDC-132347] was tested, and the “% Inhibition” value was 6.025%.

`Cc1c(NC(=O)COc2ccc(Cl)cc2C(=O)c2cc(F)cc(C(F)(F)F)c2)ccc2ncsc12` [TCMDC-138907] was tested, and the “% Inhibition” value was 4.382%.

For `CC(CCCCC(=O)Nc1ccc(C(F)(F)F)cc1)NCC(O)c1cccc(Cl)c1` (stereo not shown) [TCMDC-131538], the “% Inhibition” value was 28.83%.

In the case of `COc1cccc(NC(=O)c2cc([N+](=O)[O-])ccc2NC(=O)CN2CCc3ccccc3C2)c1` [TCMDC-123678], the “% Inhibition” value is reported as 69.57%.

With `CCOc1cccc(C(=O)Nc2nonc2-c2ccc(OC)c(OC)c2)c1` [TCMDC-125179] the “% Inhibition” value was 47.83%.

In the case of `CCNc1cc(C(=O)N[C@@H](Cc2ccccc2)[C@H](O)CNCC(C)C)cc(N2CCCC2=O)c1` [TCMDC-138888], the “% Inhibition” value is reported as 11.22%.

In the case of `CCCc1cc(Cc2cnc(N)nc2N)ccc1OCCCCCC(=O)OCC` [TCMDC-137232], the “% Inhibition” value is reported as -11.7%.

`O=C(/C=C/c1ccc(C(F)(F)F)cc1)NC1CCC(CN2CCC(c3c[nH]c4ccccc34)CC2)CC1` (stereo not shown) [TCMDC-139768] was tested, and the “% Inhibition” value (% Inhibition) was 87.3%.

`Cc1ccc(C(=O)Nc2ccc(C)c(OC3CCN(Cc4ccco4)C3)c2)cc1` (stereo not shown) [TCMDC-133986] was tested, and the “% Inhibition” value was 48.65%.

In the case of `CC(=O)Nc1ccc(S(=O)(=O)Nc2ccc(Nc3nc(C)cc(N(C)C)n3)cc2)cc1` [TCMDC-124951], the “% Inhibition” value is reported as -47.31%.

In the case of `Cc1cc(N(C)C)nc(Nc2ccc(NC(=O)C3CCCCC3)cc2)n1` [TCMDC-124978], the “% Inhibition” value is reported as 11.42%.

With `COc1cc(F)c2ncc(Cl)c([C@@H](O)CN3CCC(NCc4cc5c(cn4)OCCO5)CC3)c2c1` [TCMDC-135475] the “% Inhibition” value was 41.87%.

For `Oc1ccc2c(c1CNC1CCCCC1)CCCC2` [TCMDC-137501], the “% Inhibition” value was 23.3%.

For `CN(Cc1cccc(F)c1)C1CCCN(c2cc(NC(=O)c3ccccc3)ccn2)C1` (stereo not drawn) [TCMDC-135013], the “% Inhibition” value was 1.109%.

`COc1ccccc1C(=O)C1CCCN(C(=O)c2ccccc2C(F)(F)F)C1` (stereo not shown) [TCMDC-124693] was tested, and the “% Inhibition” value was -57%.

In the case of `CC(=O)Nc1ccccc1OCc1cc2cc(C(=O)N3CCC(N4C(=O)OCc5ccccc54)CC3)ccc2o1` [TCMDC-138453], the “% Inhibition” value is reported as 6.686%.

In the case of `O=C(Nc1ccncc1)c1cn(-c2ccccc2)nc1-c1cccs1` [TCMDC-125605], the “% Inhibition” value is reported as -55.62%.

In the case of `COc1cccc(CNC(=O)c2cc(CNCc3ccccc3)ccc2-c2cccc(CNCc3ccc(-c4ccccc4)cc3)c2)c1` [TCMDC-139616], the “% Inhibition” value is reported as 14.44%.

For `COc1ccc(CN2CCC(CNC(C)c3cccc4ccccc34)CC2)cc1` (stereo not shown) [TCMDC-141341], the “% Inhibition” value was -19.33%.

For `Oc1ccc(Cl)c2c1C(c1ccccc1)=NCC2` [TCMDC-137522], the “% Inhibition” value was -9.659%.

With `CC(C)CCn1c(Sc2ccc(C#N)c([N+](=O)[O-])c2)nnc1-c1ccc(Cl)cc1` [TCMDC-135596] the “% Inhibition” value was 54.47%.

For `O=S(=O)(NCCN1CCCC1)c1ccc(-c2ccc(CNCc3ccccc3)cc2)cc1F` [TCMDC-132236], the “% Inhibition” value was 50.96%.

`O=C(NCCc1ccc(O)cc1)n1c2ccccc2c2ccccc21` [TCMDC-138166] was tested, and the “% Inhibition” value was -0.5781%.

`O=C(NCCCCCN1CCCN(C(=O)Nc2ccc(Cl)c(C(F)(F)F)c2)CC1)C1CC1c1ccc(Cl)c(Cl)c1` (stereo not shown) [TCMDC-136255] was tested, and the “% Inhibition” value was -20.94%.

`COc1ccc(-c2ccc(Nc3cccc(S(=O)(=O)CCN4CCC(CCN(C)C)CC4)c3)nc2)cn1` [TCMDC-134376] was tested, and the “% Inhibition” value was 26.53%.

`COCC(=O)Nc1nc2ccccc2[nH]1` [TCMDC-125535] was tested, and the “% Inhibition” value was -0.9845%.

`CS(=O)(=O)c1cccc(-c2ccc3oc(C(N)=O)c(NC(=O)c4cccs4)c3c2)c1` [TCMDC-138862] was tested, and the “% Inhibition” value was 19.31%.

In the case of `O=C(Nc1ccccc1Br)c1cn(-c2ccccc2)nc1-c1cccc([N+](=O)[O-])c1` [TCMDC-124624], the “% Inhibition” value is reported as 18.14%.

In the case of `CCn1c(C)cc(C=C2SC(=Nc3ccccc3)NC2=O)c1C` [TCMDC-124456], the “% Inhibition” value is reported as -43.68%.

For `C=Cc1c(C2CCN(CCCCNC(=O)c3ccc(-c4ccc(C#N)cc4)cc3)CC2)ccc2c1CCCC2` [TCMDC-135273], the “% Inhibition” value was 38.74%.
